The text below walks through data of PubChem BioAssay (NCATS).

The nature of test [1]: AP1 Signaling Pathway (AID 357).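 Also: ME-180 reporter cells stimulated with EGF at its EC50 level; % is scaled to controls: 0 for no effect and ±100 for the full control effect.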 Particulars: ME-180 AP-1-bla reporter, EGF-induced, beta-lactamase ratio, 5 h. The essentials: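 AP-1-bla ME-180 cells, Opti-MEM + 0.5% dialyzed FBS, plated overnight 37 °C. Cpd titration + EC50 EGF, 5 h 37 °C. CCF4 2.5 h RT; ex 405, em 460/530 ratio → %activity, AC50.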
The target in test [2] is Cytochrome P450 1A2 (Homo sapiens) (UniProt P05177). Briefly: p450-cyp1a2 (AID 410; calls by dose curve; also: potency is read from the fitted curve at half-maximal effect;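 as to activity change, negative = inhibition: -100% = full effect of reference inhibitor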). Particulars: recombinant CYP1A2, luciferin-ME demethylation, luminescence; series mostly up to 57 µM. The essentials: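 Luminescent readout of luciferin formed from Luciferin-ME by human CYP1A2; data normalized against complete inhibition by 57 uM furafylline. Enzyme 20nM, substrate 100uM at Km, 100mM KPO4 buffer, 60 min reaction at room temperature.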

Test [3] in a line: NFAT Signaling Pathway (AID 444).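 Also: carbachol stimulus at about its EC50 of 1 µM final; % is scaled to controls: 0 for no effect and ±100 for the full control effect.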 The conditions noted are these: Jurkat NFAT-bla M1, carbachol, beta-lactamase ratio, 5 h. In outline: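 Jurkat cells with NFAT-driven β-lactamase reporter and co-expressed M1 receptor, stimulated with carbachol (final 1 uM, ~EC50), compound titration, 5 h at 37 °C. CCF4 loaded 1 h at RT; 460/530 nm ratio gave %activity and AC50.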
Test [4] can be described thus: Stat Signaling Pathway (AID 446).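 Also: ME-180 cervical cancer cells given 40 pM IL-6 alongside compound; SIE-controlled beta-lactamase reporter measured as 460/530 nm FRET emission ratio; % is scaled to controls: 0 for no effect and ±100 for the full control effect.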 Particulars: ME-180 (cervical carcinoma) SIE beta-lactamase reporter, IL-6 stimulated, 5 h; series mostly up to 17.2 µM. The essentials: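 IL-6/STAT signaling read in ME-180 cells via an SIE beta-lactamase reporter. Stimulus was 40 pM IL-6 (its AC50) for 5 hrs, so both activation and inhibition register.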
Test [5] addresses Glucocorticoid receptor (Homo sapiens) (UniProt P04150). Kind of test: GR-EFC Redistribution (AID 451; calls by dose curve; also: potency is read from the fitted curve at half-maximal effect). Particulars: CHO-K1 GR-EFC translocation, beta-gal luminescence, 2 h. In outline:
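CHO-K1 cells expressing nuclear EA and GR-ED fragments of b-gal; compounds titrated up to 46 uM final, 2 h at 37 C. GR nuclear translocation read as complemented b-gal luminescence after 1 h RT detection.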

For test [6], the target named is Mitogen-activated protein kinase 10 (Mus musculus) (UniProt Q61831). Kind of test: JNK3 AlphaScreen Assay (AID 530).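 Also: kinase came from lysate of stimulated human HepG2 cells; signal reports phosphorylation of biotinylated GST-cJun 1-79 at Ser73 with 10 µM ATP; % is scaled to controls: 0 for no effect and ±100 for the full control effect.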 Particulars: JNK3 lysate, c-Jun phosphorylation; series mostly up to 57.1 µM. In outline:
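Pre-activated (IL-1β/TNFα) JNK3 in HepG2 lysates phosphorylates biotin-GST-cJun(1-79), 10 uM ATP; anti-phospho-cJun(Ser73) AlphaScreen read at room temperature, pH 7.6 Tris buffer. Compounds pre-incubated 15 min as titrations.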
For orientation: In Alpha technology, singlet oxygen from a donor bead excites a nearby acceptor bead.

Test [7] has as its target Lysosomal acid glucosylceramidase (Homo sapiens) (UniProt P04062). Kind of test: Glucocerebrosidase-p2 (AID 348; in the data active = potency below about 10 µM; also: potency is read from the fitted curve at half-maximal effect). Particulars: purified GBA, blue fluorogenic substrate, 40 min. In outline: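 Compounds titrated from 0.6 nM upwards against 0.2 nM enzyme in pH 5.9 citric acid/KH2PO4, taurocholate, tween-20; blue fluorogenic substrate 80 uM, 40 min room temperature, stopped and read Ex 365/Em 440 for AC50.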

“And” between values parts separate entries of the source, which are not always exact repeats. Identical values can stand only once. Unmarked numbers belong to inactive results. Records with an inconclusive call do not appear. The source made the active and inactive calls. Unless noted, calls follow the shape of the dose curve; as a rule, active = well fitted curve in either direction with a large enough effect (not every such curve was filed as active); inconclusive = small, poorly fitted or top-dose-only effect, or another doubt; inactive = flat fitted curve, though single readings scatter.

Chain of Cytochrome P450 1A2 (Homo sapiens) (P05177 whole entry, looked up): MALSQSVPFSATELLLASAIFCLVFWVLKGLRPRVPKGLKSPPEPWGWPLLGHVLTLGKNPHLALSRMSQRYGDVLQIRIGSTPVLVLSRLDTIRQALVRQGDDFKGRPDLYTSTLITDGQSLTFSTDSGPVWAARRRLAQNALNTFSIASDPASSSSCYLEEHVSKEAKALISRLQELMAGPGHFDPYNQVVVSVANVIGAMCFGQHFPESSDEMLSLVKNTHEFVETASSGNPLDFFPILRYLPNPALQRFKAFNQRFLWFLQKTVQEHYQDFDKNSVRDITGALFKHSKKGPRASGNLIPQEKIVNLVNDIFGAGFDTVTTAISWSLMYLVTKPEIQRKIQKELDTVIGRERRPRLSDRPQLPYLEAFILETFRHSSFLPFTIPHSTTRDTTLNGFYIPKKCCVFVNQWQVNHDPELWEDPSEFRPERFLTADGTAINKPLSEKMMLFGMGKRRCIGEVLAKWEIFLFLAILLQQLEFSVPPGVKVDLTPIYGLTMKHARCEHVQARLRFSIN
Chain of Glucocorticoid receptor (Homo sapiens) (P04150 whole entry, looked up, the tested form may be a part): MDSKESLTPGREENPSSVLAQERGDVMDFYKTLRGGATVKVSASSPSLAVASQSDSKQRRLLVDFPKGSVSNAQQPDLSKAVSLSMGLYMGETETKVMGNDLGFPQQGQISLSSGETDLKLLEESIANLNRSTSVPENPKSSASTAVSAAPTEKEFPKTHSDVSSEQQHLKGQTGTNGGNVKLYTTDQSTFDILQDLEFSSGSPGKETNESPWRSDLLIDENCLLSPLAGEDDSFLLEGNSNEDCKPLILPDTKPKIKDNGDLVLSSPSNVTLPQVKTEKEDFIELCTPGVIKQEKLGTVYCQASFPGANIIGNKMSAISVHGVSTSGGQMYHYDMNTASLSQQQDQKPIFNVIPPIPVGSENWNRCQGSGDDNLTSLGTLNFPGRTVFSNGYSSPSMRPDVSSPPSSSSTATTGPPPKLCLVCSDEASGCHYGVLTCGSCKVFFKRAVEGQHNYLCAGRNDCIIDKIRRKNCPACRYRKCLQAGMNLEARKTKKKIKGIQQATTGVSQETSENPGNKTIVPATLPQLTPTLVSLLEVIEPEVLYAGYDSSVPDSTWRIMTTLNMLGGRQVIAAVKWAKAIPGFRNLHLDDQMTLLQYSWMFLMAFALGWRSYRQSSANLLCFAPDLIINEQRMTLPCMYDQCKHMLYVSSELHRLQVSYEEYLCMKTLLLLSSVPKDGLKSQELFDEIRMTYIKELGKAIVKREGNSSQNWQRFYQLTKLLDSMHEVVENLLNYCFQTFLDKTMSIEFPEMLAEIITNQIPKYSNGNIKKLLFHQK
Chain of Lysosomal acid glucosylceramidase (Homo sapiens) (P04062 whole entry, looked up): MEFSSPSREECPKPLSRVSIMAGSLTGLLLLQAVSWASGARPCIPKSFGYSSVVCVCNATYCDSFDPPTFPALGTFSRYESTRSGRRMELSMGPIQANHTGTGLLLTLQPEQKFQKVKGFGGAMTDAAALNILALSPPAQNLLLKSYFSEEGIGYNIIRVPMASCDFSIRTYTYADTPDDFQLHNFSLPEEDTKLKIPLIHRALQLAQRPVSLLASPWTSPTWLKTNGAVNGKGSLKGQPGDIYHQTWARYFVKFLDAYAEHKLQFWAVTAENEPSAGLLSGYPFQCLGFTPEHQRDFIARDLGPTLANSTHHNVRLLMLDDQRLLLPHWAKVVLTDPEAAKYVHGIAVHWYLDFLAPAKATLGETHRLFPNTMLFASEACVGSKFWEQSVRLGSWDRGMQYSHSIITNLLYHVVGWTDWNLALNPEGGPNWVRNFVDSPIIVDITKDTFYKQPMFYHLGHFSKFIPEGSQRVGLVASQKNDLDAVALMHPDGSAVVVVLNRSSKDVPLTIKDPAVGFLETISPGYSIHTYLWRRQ

For the molecule `C[N+](C)(C)CCCCCCCCCC[N+](C)(C)C`, the activity change, negative = inhibition in test [1] (at 17.2 µM (top of the series)) is 5.88% and 0.653%; in test [1] (at 38 µM (top of the series)), 6.36%; in test [3] (at 17.2 µM (top of the series)), -20.5% and -5.13%; in test [3] (at 38 µM (top of the series)), -4.26%. Moreover, the Potency result in test [2] and in test [6] was “inactive” each time. Further, in test [4], the outcome was inactive. Moreover, the Potency in test [5] is > 46 µM and > 20.6 µM.

In the case of `CCOC(=O)C1=C(C)NC(C)=C(C(=O)OC)C1c1cccc([N+](=O)[O-])c1` (configuration not stated), the activity change, negative = inhibition in test [1] (at 17.2 µM (top of the series)) was -25.4%.

As to `CCO/C([O-])=N/c1c[n+](N2CCOCC2)no1`, the activity change, negative = inhibition in test [1] (at 17.2 µM (top of the series)) is -2.58% and 9.89%; in test [1] (at 38 µM (top of the series)), 19.4%; in test [3] (at 17.2 µM (top of the series)) it was -13.9% and -20.6%; in test [3] (at 38 µM (top of the series)) it was -9.67%. Besides, the Potency result in test [2] and in test [6] was “inactive” each time. Further, the result in test [4] was inactive. Also, the Potency in test [5] was > 46 µM and > 20.6 µM.

For the molecule `O=C(CCNNC(=O)c1ccncc1)NCc1ccccc1`, the activity change, negative = inhibition was -5.47% and 0.412% in test [1] (at 17.2 µM (top of the series)); 1.11% in test [1] (at 38 µM (top of the series)); -23.8% and -5.87% in test [3] (at 17.2 µM (top of the series)); 4.78% in test [3] (at 38 µM (top of the series)). The Potency in test [2] is 31.6 µM (active) and 12.6 µM (active); in test [5], > 46 µM and > 20.6 µM. In test [4], the call was inactive. The Potency result in test [6] was “inactive”.

As for `C[C@H](CS)C(=O)N1CCC[C@H]1C(=O)O`, the activity change, negative = inhibition was -1.77% in test [1] (at 17.2 µM (top of the series)), 3.53% in test [1] (at 38 µM (top of the series)), 2% in test [3] (at 17.2 µM (top of the series)) and -1.57% in test [3] (at 38 µM (top of the series)). For the same molecule, the Potency result in test [2] and in test [6] was “inactive” in each case. For the same molecule, the result in test [4] was inactive.

For `CC(=O)Nc1nnc(S(N)(=O)=O)s1`, the activity change, negative = inhibition in test [1] (at 17.2 µM (top of the series)) was 2.87%; in test [1] (at 38 µM (top of the series)), 2.53%; in test [3] (at 17.2 µM (top of the series)), -0.673% and -9.62%; in test [3] (at 38 µM (top of the series)) it was 2.29%. The Potency result in test [2] and in test [6] was “inactive” throughout. The molecule was called inactive in test [4]. Further, in test [5], the Potency was > 46 µM and > 20.6 µM.

Consider `O=C(O)CP(=O)(O)O`, for which the Potency in test [7] was more than 11.4 µM; in test [5], > 46 µM and > 9.22 µM. Also, the activity change, negative = inhibition in test [1] (at 7.69 µM (top of the series)) was 0.401%; in test [1] (at 38 µM (top of the series)), 7.05%; in test [3] (at 7.69 µM (top of the series)), -1.52%; in test [3] (at 38 µM (top of the series)), 3.66%. In addition, the Potency result in test [2] and in test [6] was “inactive” in each case. In test [4], the result was inactive.

Take `C#CCN(C)CCCOc1ccc(Cl)cc1Cl`: the activity change, negative = inhibition in test [1] (at 17.2 µM (top of the series)) was -12.7%; in test [1] (at 38 µM (top of the series)), -0.876%; in test [3] (at 17.2 µM (top of the series)), -4.25%; in test [3] (at 38 µM (top of the series)), -1.82%. Moreover, the Potency is 631 nM (active) and 158 nM (active) in test [2]; > 46 µM and > 20.6 µM in test [5]. In test [4], the molecule was called inactive. In addition, the Potency entry in test [6] is “inactive”.
